High-throughput results: PubChem BioAssay, Broad Institute
AF4-AF9 inh: MLL-AF4/AF9 protein interaction inhibition | P42568 | AlphaScreen, biotin-AF4 peptide binding to FLAG-AF9 | inhibition, % at 10 µM | actives 0.47% (n = 350,000);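 active = every replicate reaching a set inhibition limit, whatever the replicate mean, cut at about 25% in these data; inconclusive = mean inhibition reaches that limit but some replicates miss it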;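 also: 0% = plate neutral control median and 100% = total signal loss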
RAD52 inh: RAD52 (human) annealing inhibition. P43351. recombinant RAD52 DNA annealing, FRET fluorescence. inhibition, % at 18.7 µM. actives 0.46% (n = 360,000). AID 651710;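 active = every replicate showing at least 50% inhibition; inconclusive = mean inhibition at least 50% but not in every replicate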
DENV2 CPE rescue: protects cells from dengue virus 2 cytopathic effect; DENV2-infected cells, cytopathic effect rescue, plate reader; CPE inhibition, % at 9.99 µM; actives 1.7% (n = 350,000); AID 651640; in the data active = CPE inhibition above about 20%, passing the limit was not always enough; inconclusive = no clear call, values can overlap the other calls; tested in BHK-21 cells;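 also: 0% = median of neutral control wells and 100% = median of positive control wells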
ERAP1 HTS inh: blocks human ERAP1 aminopeptidase activity | Q9NZ08 | recombinant ERAP1, Leu-AMC fluorescence, 60 min | inhibition, % at 10.7 µM | actives 0.15% (n = 340,000) | AID 652197;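 active = mean replicate inhibition of at least 30%, or all replicates individually reaching that 30% level; inactive = mean below 30% and not every replicate reaching it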;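 also: 0% = neutral control wells and 100% = L-leucinethiol positive control wells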
Target sequence (Q9NZ08 whole entry, looked up): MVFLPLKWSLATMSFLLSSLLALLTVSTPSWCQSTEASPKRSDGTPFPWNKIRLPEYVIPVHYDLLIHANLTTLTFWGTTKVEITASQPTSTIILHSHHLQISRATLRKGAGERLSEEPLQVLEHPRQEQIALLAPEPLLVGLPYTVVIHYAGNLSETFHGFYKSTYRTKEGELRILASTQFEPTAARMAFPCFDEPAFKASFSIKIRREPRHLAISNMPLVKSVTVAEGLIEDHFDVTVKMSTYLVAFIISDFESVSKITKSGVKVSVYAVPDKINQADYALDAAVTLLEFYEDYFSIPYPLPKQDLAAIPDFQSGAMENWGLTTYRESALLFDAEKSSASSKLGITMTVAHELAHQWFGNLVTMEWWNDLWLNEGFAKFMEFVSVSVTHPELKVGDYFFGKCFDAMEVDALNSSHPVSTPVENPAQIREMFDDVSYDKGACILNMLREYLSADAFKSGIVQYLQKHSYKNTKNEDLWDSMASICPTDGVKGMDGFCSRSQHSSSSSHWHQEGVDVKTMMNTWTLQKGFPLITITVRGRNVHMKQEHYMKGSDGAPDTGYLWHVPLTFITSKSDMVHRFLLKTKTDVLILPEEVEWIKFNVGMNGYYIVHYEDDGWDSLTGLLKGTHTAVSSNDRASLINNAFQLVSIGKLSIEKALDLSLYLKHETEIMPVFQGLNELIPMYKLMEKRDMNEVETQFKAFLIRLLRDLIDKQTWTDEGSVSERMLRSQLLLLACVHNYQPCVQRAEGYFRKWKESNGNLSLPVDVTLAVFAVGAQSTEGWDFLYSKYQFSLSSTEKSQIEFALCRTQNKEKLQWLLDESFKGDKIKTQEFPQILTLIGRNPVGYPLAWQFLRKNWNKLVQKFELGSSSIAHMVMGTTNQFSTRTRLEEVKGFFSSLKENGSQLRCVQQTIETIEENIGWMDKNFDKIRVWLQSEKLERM
FGF22 binding: binders of recombinant human FGF22 by thermal shift | Q9HCT0 | SYPRO orange fluorescence; percent of sucrose octasulfate shift, DMSO zero | activity (Tm shift, normalised), % at 9.99 µM | actives 1.5% (n = 340,000);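 active = mean Tm shift, scaled 0 neutral to 100 positive control, at about 1.3% or above, every replicate too, limit read from the data; inconclusive = no clear call, values can overlap the other calls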
* hit, by the source's call; i = inactive; ? = inconclusive; / = not tested or not shown. In the library only some 4% were active in any assay of this set; here they are far more common.

SMILES | AF4-AF9 inh | RAD52 inh | DENV2 CPE rescue | ERAP1 HTS inh | FGF22 binding
CO[C@@H]1CN(C)C(=O)c2cc(NC(C)=O)ccc2OC[C@@H](C)N(CCc2ccccc2)C[C@@H]1C | 4 | -9 | -8 | -2 | 0
O=C(C[C@@H]1C[C@@H]2c3cc(NC(=O)C4CCC4)ccc3O[C@@H]2[C@H](CO)O1)NCc1ccccc1 | -1 | 9 | 4 | 3 | 0
C[C@@H]1CN([C@@H](C)CO)C(=O)c2cc(NS(=O)(=O)c3cccs3)ccc2O[C@@H](C)CCCCO[C@H]1CN(C)S(=O)(=O)c1cn(C)cn1 | -2 | -2 | 31* | 2 | 0
OCC(O)C1OC(Nc2ccc(Br)cc2)C(O)C1O (centres undefined) | 1 | -4 | 18 | 3 | 43*
CCNC(=O)C[C@@H]1CC[C@H]2[C@@H](COc3ccc(NC(=O)c4ccc5c(c4)OCO5)cc3C(=O)N2C)O1 | -11 | 6 | 4 | -4 | 0
C[C@@H]1CCCCO[C@@H](CN(C)C(=O)Nc2ccccc2)[C@H](C)CN([C@@H](C)CO)C(=O)c2cc(NS(C)(=O)=O)ccc2O1 | -1 | 12 | 43* | -2 | 0
CO[C@H]1CN(C)C(=O)c2cc(NC(=O)CC(F)(F)F)ccc2OC[C@@H](C)N(C(=O)C2CCCCC2)C[C@@H]1C | -31 | -39 | -1 | 3 | 0
Cc1cc(SCC(=O)O)nc2ccccc12 | -2 | -11 | -3 | 5 | 0
CC(C)C[C@@H]1O[C@H](CCc2ccccc2)CC2=C1C(=O)OC(C)(C)O2 | -4 | -1 | -15 | / | 0
CC(C)NC(=O)Nc1ccc2c(c1)C(=O)N([C@H](C)CO)C[C@H](C)[C@H](CN(C)S(C)(=O)=O)OCCCC[C@H](C)O2 | -8 | 15 | -2 | -5 | 0
CCN(CC)C(=O)C(=O)c1cccn1-c1cccc(OC)c1C#N | -3 | 1 | -8 | -5 | 45*
O=C(NN=Cc1ccc([N+](=O)[O-])cc1)c1ccncc1 | -1 | 1 | 11 | 2 | 44*
O=C(c1ccccn1)N1CC2(C1)[C@H](c1ccccc1)[C@@H](CO)N2Cc1cccnc1 | 1 | -9 | -3 | -1 | 0
CCOC(=O)C1(Cc2cccc(OC)c2)CCN(Cc2ccccc2OC)CC1 | 2 | 3 | -4 | -2 | 43*
CCNC(=O)C[C@@H]1C=C[C@H](NS(=O)(=O)c2ccc(F)cc2)[C@H](CO)O1 | 0 | 3 | 2 | -1 | 0
COc1ccc(NC(=O)Nc2cccc3c2O[C@@H](CN(C)C(=O)Nc2ccc4c(c2)OCO4)[C@@H](C)CN([C@@H](C)CO)C3=O)cc1 | 2 | 6 | 27* | -3 | -1
COc1ccc2c3c(n(C)c2c1)[C@H](CO)NCC31CCN(S(=O)(=O)c2ccccc2)CC1 | 1 | 37 | 0 | 8 | 0
COc1ccc(S(=O)(=O)Nc2ccc3c(c2)C(=O)N([C@H](C)CO)C[C@H](C)[C@H](CN(C)S(C)(=O)=O)OCCCC[C@@H](C)O3)cc1 | -3 | 2 | 20* | 0 | 0
CCC(=O)N1CCC2(CC1)CN(C(=O)CN1CCOCC1)[C@@H](CO)c1[nH]c3cc(OC)ccc3c12 | 2 | -20 | -2 | -1 | 0
CO[C@H]1CN(C)C(=O)c2ccc(NC(=O)C3CCC3)cc2OC[C@H](C)N(Cc2nccs2)C[C@H]1C | 1 | 8 | 16 | 3 | 0
c1ccc(-c2nnsc2-c2nc3ccccc3[nH]2)cc1 | 0 | -23 | 0 | -5 | 43*
O=C(C1CC1)N1CC(=O)N2[C@H](CO)[C@@H](c3ccc(C#CCc4ccccc4)cc3)[C@@H]2C1 | -1 | 16 | -1 | 0 | /
C[C@H](CO)N1C[C@H](C)[C@H](CN(C)C(=O)Cc2ccccn2)Oc2ncc(C#CC3CC3)cc2C1=O | -3 | -5 | 25* | 0 | 0
CCN(CC)CCOC(c1ccccc1)c1ccc(C)cc1 (centres undefined) | 1 | -3 | 1 | 0 | 1
Cc1ccc(NC(=S)N(Cc2cccc(Br)c2)CC2CCC(C(=O)O)CC2)cc1 (centres undefined) | -4 | -17 | 4 | -4 | 8.2*
SMILES | AF4-AF9 inh | RAD52 inh | DENV2 CPE rescue | ERAP1 HTS inh | FGF22 binding
COc1ccc2c3c(n(C)c2c1)[C@H](CO)N(S(C)(=O)=O)CC31CN(C(=O)C2CCC2)C1 | 1 | 10 | -6 | 1 | 0
Cc1nnc(N/N=C/c2ccccc2O)n1N | -4 | -4 | 6 | 4 | -1
CN1OC[C@@H]2CN(Cc3ccccc3)[C@H](c3ccc(N4CCCCC4)cc3)C[C@@H]21 | 28* | -40 | 1 | / | 0
COc1ccc(C(=O)NCC(=O)N/N=C/c2cccnc2)cc1OC | 2 | -4 | -2 | -2 | 0
COc1ccc(/C=C\c2cc(OC)c(OC)cc2CC[N+](C)(C)C)cc1OC | 0 | 22 | -2 | 99* | 0
O=C(O)CCNc1cc(N2CCN(C(=O)c3ccco3)CC2)c2noc3c2c1C(=O)c1ccccc1-3 | 56* | i | 3 | 19 | 0
Cc1ccc(NC(=O)c2cc(C(=O)Nc3ccc(C)cc3)n(C)n2)cc1 | -13 | 6 | 42* | -3 | 0
CC(=O)Nc1ccc(C(=O)OCc2ccc(F)cc2)cc1 | -5 | -6 | 6 | 3 | 43*
COc1cccc(-c2nn(C)c3sc(C(=O)NCCCN(C)Cc4ccccc4)cc23)c1 | 2 | 12 | -1 | -1 | 0
CN(C)CCCNC(CC(=O)Nc1cccc([N+](=O)[O-])c1)C(=O)O (centres undefined) | -2 | -8 | 48* | -2 | 0
COc1cccc(CN2[C@@H](CO)[C@@H](c3ccccc3)C23CN(C(=O)C2CCCC2)C3)c1 | 5 | -32 | -5 | 3 | /
C[C@H]1CCCCO[C@H](CN(C)C(=O)Nc2cccc3ccccc23)[C@@H](C)CN([C@@H](C)CO)C(=O)c2cc(NC(=O)Nc3ccc4c(c3)OCO4)ccc2O1 | 1 | 1 | 5 | -2 | 12*
Cc1nc(C(F)(F)F)c(C(=O)N/N=C(\N)c2cccnc2)s1 | -11 | 4 | 1 | 0 | 43*
O=S(=O)(c1ccccc1)N1CC2(C1)[C@H](c1ccccc1)[C@H](CO)N2CC1CC1 | -21 | -17 | -7 | 0 | 0
Cc1cc(C(C)(C)C)ccc1NC(=O)CC(C)(C)CC(=O)O | 26* | -7 | 6 | 4 | 0
O=C(C[C@@H]1C=C[C@H](NC(=O)c2ccccc2)[C@@H](CO)O1)NCc1ccncn1 | 0 | -9 | -2 | -1 | 0
